The values that follow come from PubChem BioAssay.

SMILES strings stand for the structures. “And” between values parts separate entries of the source, which are not always exact repeats. Equal values may be shown once. A number with no mark means an inactive call. The source made the active and inactive calls. Rule as the data show it: active = response above about 15%; inactive = the rest.

The nature of this test: yeast V-ATPase proton transport modulators, S. cerevisiae, pHLuorin, HTS validation (AID 504600).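 Also: plate controls were DMSO for no effect and reference compound for full effect.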 The settings on record: S. cerevisiae pHLuorin cytosolic pH, at 10 µM, active compounds read high.
Consider `S=C(NCCOCCOCCNC(=S)Nc1ccccc1)Nc1ccccc1`, for which the response is 6.24%. With `Cc1ccc(CN2CCN(Cc3cn[nH]c3C3CCCCC3)CC2CCO)cc1` (centres undefined) the figure was -2.29%; with `OCCC1CN(Cc2ccccc2-c2ccco2)CCN1C1CCCC1` (centres undefined), 4.26%. Consider `COc1ccc2oc(-c3ccco3)cc(=O)c2c1`, for which the response is 2.89%. On to `Nc1nc2c(nc(SCc3ccccc3Br)n2C2OC(CO)C(O)C2O)c(=O)[nH]1` (centres undefined), for which the response is -4.55%.

For `O=C(CCC(=O)NCCO)NCCO`, the response is -3.85%. With `Cc1cc(=O)[nH]c(=S)[nH]1` the figure was 0.42%; with `CN(C)C(=O)Oc1cccc([N+](C)(C)C)c1`, 0% and -1.87%; with `COc1cc(/C=C/C(=O)O)cc(S(=O)(=O)NCCCO)c1OC`, -0.12%. With `COC(=O)c1sccc1NC(=O)Nc1ccccc1F` the figure was -6.01%; with `CC1(C)C(=O)OC(/C=C\c2ccccc2)C(C)(C)C1=O` (centres undefined), -6.88%; with `O=C(/C=C/c1ccc(F)cc1)NC(=S)N1CCCCC1c1cccnc1` (centres undefined), 5.24%. As to `COc1cc2c(cc1OC)C1(CCCC1)CNC2c1cccc([N+](=O)[O-])c1` (centres undefined), the response is 35.2% (active). Turning to `O=C(NCCO)c1ccc(Cl)c(Cl)c1`, the response is 0.22%.

On to `N#C/C(=C\c1ccc(O)c(O)c1)C(=O)NCCCc1ccccc1`, for which the response is -4.8%. The same measure for `CSCC[C@H](NC(=O)OC(C)(C)C)C(=O)N1CCC(C(=O)N[C@@H](C)C(=O)O)CC1`: -1.98%; for `Cc1cc(-c2nn(-c3ccccc3F)cc2CN2CCCC(O)C2)c(C)s1` (centres undefined): -5.22%; for `COCCCNc1nc2c([nH]1)c(=O)[nH]c(=O)n2C`: 6.45%. With `CC(C)Oc1ccc2c(=O)c(-c3ccccc3)coc2c1` the figure was 1.01%; with `O=C(Nc1cccc(Oc2c(F)c(F)c(F)c(F)c2F)c1)N1C[C@@H]2C[C@@H](C1)c1cccc(=O)n1C2`, 0.72%. Take `CCCCC[C@H](O)/C=C/C1=C(CCCCCCC(=O)O)C(=O)CC1`: the response is 31% (active). For the compound `CC(=O)OC[C@H]1O[C@@H](Sc2cccc3cccnc23)[C@H](OC(C)=O)[C@@H](OC(C)=O)[C@H]1OC(C)=O`, the response is 0.07%. For the compound `COc1cc(OC)cc(C(C)=O)c1`, the response was -2.23%. With `Nc1ccc2nc(Cc3ccccc3)[nH]c2c1` the figure was -0.84%. With `COc1ccc2c(c1)[N+](C)(C)C(C)(C)C=C2C` the figure was -1.92%. With `COc1ccc(CCN(C)Cc2nc(Cc3ccc(OC)c(OC)c3)no2)cc1OC`, the response was 8.73%. With `N=c1c[n+](N2CCOCC2)[n-]o1` the figure was -0.08%.

`CCCc1cc(=O)[nH]c(=S)[nH]1`: the response is 12.1%. The same measure for `COC(=O)c1ccccc1NC(=O)c1ccc(COc2ccc3c(c2)CCC3)cc1`: -3.9%. `CC1(C)Cc2ccccc2-c2nc(-c3ccccc3)oc(=O)c21`: the response is -7.89%. The same measure for `Cc1cc(=O)oc2c(CN(C)Cc3ccccc3)c(O)ccc12`: 1.53%; for `CC1=NN(c2ccccc2)C(=O)C1`: 0.56%. Take `CCOc1ccc2ccccc2c1C(=O)N[C@@H]1C(=O)N2[C@@H]1SC(C)(C)[C@@H]2C(=O)O`: the response is 0.05%. `O=C1CC2(CCCC2)CC(=O)N1CCCCN1CCN(c2ncccn2)CC1`: the response was 2.1%. In the case of `Cc1ccc(C2=NOC(=O)/C2=C\C=C\c2ccccc2)cc1`, the response is -2.56%. Regarding `COc1ccc2c3c([nH]c2c1)C1(NCC3)C(=O)Nc2ccccc21` (centres undefined), the response is -0.21%. The same measure for `CC1(C)S[C@@H]2[C@H](NC(=O)Cc3ccccc3)C(=O)N2[C@H]1C(=O)O`: -1.26%; for `COc1cc2cc(C(=O)O)[nH]c2c(OC)c1OC`: -0.34%; for `Clc1cc(-c2ccc(/C=N/n3cnnc3)o2)ccc1Br`: 3.36%.
